KCNQ2 inh: KCNQ2 (rat) channel inhibition; O88943; CHO-K1 KCNQ2, FluxOR thallium flux, 20 min; stronger effect = lower value; B-score at 10 µM; hit rate 1.1% among 310,000; AID 2156;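 active means fluorescence ratio B-score at most minus 3 library SDs, with starting brightness B-score within 2 library SDs, cut at about -5.5 in these data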
KCNQ2 pot: potentiators of rat KCNQ2 potassium channel; B-score at 10 µM; hit rate 0.54% among 310,000; CHO-K1 KCNQ2, FluxOR thallium flux fluorescence; stronger effect = higher value; O88943;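 active means fluorescence ratio B-score at least 3 SD of library B-scores, with initial fluorescence B-score within 3 of them, cut at about 5.3 in these data; same plate scores as AID 2156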;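 further: B-score of peak minus minimum over baseline fluorescence ratio after K+ and Tl+ stimulus; positive B-score means potentiation of KCNQ2 with more thallium influx and brighter signal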
* marks the source's active call; other numbers are inactive results; i = inactive; . = no result shown. Hits are enriched below; roughly 1.6% of the tested compounds scored in any of these assays.

SMILES	KCNQ2 inh	KCNQ2 pot
COc1ccc(N2CCN(C(=O)COC(=O)CCOc3ccc(C(C)(C)C)cc3)CC2)cc1	i	.
O=C1CCC(CCC(=O)N2CCCC(C(=O)c3cccc(C(F)(F)F)c3)C2)=NN1 (centres undefined)	i	0.61
O=C(O)c1cc(NC(=O)c2ccc(Cl)c([N+](=O)[O-])c2)cc(C(=O)O)c1	i	0.26
CC(C)c1ccc(/C=C2\SC(=O)N(CC(=O)NCCCn3ccnc3)C2=O)cc1	i	.
Cc1cc(C)n(C(=O)c2sc3cc(F)ccc3c2Cl)n1	i	.
COc1cccc(C(c2nnnn2Cc2ccco2)N2CCN(c3cccc(C)c3C)CC2)c1OC (centres undefined)	-6.2*	-6.2
Oc1ccccc1Nc1nc(NCc2ccccc2)c2ccccc2n1	i	.
CCOc1ccc(N(CC(=O)Nc2ccccc2C(=O)N2CCCC2)S(C)(=O)=O)cc1	i	.
CCCn1c(=O)n(C)c(=O)c2c(SCC(=O)NCC(c3ccccc3)N(C)C)nc(CC(C)C)nc21 (centres undefined)	i	0.46
S=c1[nH]cnc2scc(-c3ccccc3)c12	i	11*
O=C(C[n+]1cc(-c2ccc(Cl)cc2)n2c1CCCCC2)c1ccccc1	i	.
O=C(COc1ccc(Cl)cc1Cl)NC(=O)N1CCCCC1	i	.
COc1ccc(Cl)cc1C(=O)Nn1c(-c2cccs2)nc2ccccc2c1=O	i	0.19
CC(=O)Nc1c(-c2cc(=O)oc3cc(C)ccc23)oc2ccccc12	i	.
CC(C)c1nnc(NC(=O)c2cccc(NC(=O)C(F)(F)F)c2)s1	-5.9*	-5.9
Cc1nc(N2CCN(c3ccccc3)CC2)nc2c1C(=O)CC(c1ccccc1)C2 (centres undefined)	-6.1*	-6.1
Cc1cc(-c2ccccc2)nc2cc(C(=O)N(Cc3ccccc3)Cc3ccccc3)nn12	-7.2*	-7.2
Cc1sc(NC(=O)COc2ccccc2)c(C#N)c1-c1ccccc1	i	.
CC(C)(C)c1csc(N/N=C/c2cccnc2)n1	i	1.5
CC(C)(C)c1ccc2c(c1)N(CC(=O)N1CCCC1)C(=O)CO2	i	.
Cc1cc(NC(=O)C(C)Oc2ccccc2)no1 (centres undefined)	i	.
C=CCSC1=N/C(=C\c2cc(OCC)c(OC(C)=O)c([N+](=O)[O-])c2)C(=O)S1	i	7.1*
COc1ccc(Br)cc1CNC(=O)c1ccc2c(c1)N(C)CCS2	-6.4*	-6.4
CCc1noc(C)c1C(=O)N(Cc1ccccc1)c1c(N)n(CCOC)c(=O)[nH]c1=O	i	0.98
Cc1c(Cl)cccc1NC(=S)N1CCC(N(C)CC2CCCO2)CC1 (centres undefined)	i	0.09
SMILES	KCNQ2 inh	KCNQ2 pot
COCCNC(=O)C(c1ccc(C)cc1)N(Cc1ccco1)C(=O)CCC(=O)Nc1ccccn1 (centres undefined)	i	0.04
COc1ccc(S(=O)(=O)N(CC(N)=O)C2CCCCC2)cc1Cl	-5.7*	-5.7
COc1cccc(CNC(=O)CN2C(=O)CCSc3ccc(S(=O)(=O)N4CCCC4)cc32)c1	i	.
Cc1cccc(C(=O)OCC(=O)NC(=O)Cc2ccccc2)c1O	i	0.4
Cc1ccccc1NC(=O)CSCc1nc(N)nc(Nc2ccccc2C)n1	i	5.7*
CCOc1ccccc1N1CC(C(=O)Nc2cc(Cl)ccc2-n2cncn2)CC1=O (centres undefined)	i	0.01
Cc1ccc(C2C3=C(CC(C)(C)CC3=O)N=C3c4ccccc4C(=O)C32)cc1 (centres undefined)	i	.
CC(C)CCNC(=S)Nc1ccc(Br)cc1	i	5.3*
CNC(=O)c1sc(N2N=C3/C(=C/c4ccccc4)CCCC3C2c2ccccc2)nc1C (centres undefined)	-6.1*	-6.1
CC(C)(C)OC(=O)[C@H]1[C@H](c2ccc([N+](=O)[O-])cc2)C2(C(=O)c3ccccc3C2=O)C2c3ccccc3C=NN21 (some centres undefined)	-6.1*	-6.1
Cc1cccc(NC(=O)[C@H](Cc2c[nH]c3ccccc23)NC(=O)[C@@H]2Cc3ccccc3CN2)c1	-6.5*	-6.5
Cc1ccc(OCC(=O)Nc2ccccc2N2CCCC2)c(C)c1	-5.6*	-5.6
O=c1c2ccccc2[nH]c(=S)n1CCc1ccccc1	i	7.2*
C[C@H]1COC2=C1C(=O)C(=O)c1c2ccc2c1CCCC2(C)C	-6.2*	-6.2
NC(=O)[C@@H]1CC2(CC(c3cccc(NC(=O)[C@H]4CCC(=O)N4)c3)=NO2)CN1C(=O)COc1ccc(Cl)cc1 (some centres undefined)	i	0.69
CC(C)(C)c1ccc(OCC(=O)NNC(=S)NC(=O)c2ccco2)c(Br)c1	i	.
Cc1onc(-c2c(Cl)cccc2Cl)c1C(=O)c1ccc(F)cc1	i	6.8*
O=C(O)/C=C/c1ccc(OCc2cccc(F)c2)cc1	i	1.6
O=C(O)c1ccc(S(=O)(=O)c2ccc3c(c2)C(=O)N(c2ccc(O)cc2)C3=O)cc1	i	1.8
Cc1ccccc1OCc1nc(C#N)c(N2CCCC2)o1	i	.
COc1ccc([C@@H]2[C@@H]3C(=O)N(C(C)(C)C)C(=O)[C@@H]3[C@]3(C)C(=O)N(c4ccc(C(F)(F)F)cc4)C(=O)N23)cc1	i	1.4
COc1ccc(NC(=O)NNC(=O)C(C)Oc2ccc3ccccc3c2)cc1 (centres undefined)	i	.
COc1ccc(CCN(Cc2nc3ccccc3c(=O)[nH]2)C(=O)c2ccco2)cc1	i	0.37
OCCCNc1c2ccccc2nc2ccccc12	i	0.47
Cc1ccc(Nc2nc(CSc3nnnn3-c3ccccc3)cs2)cc1	i	.
SMILES	KCNQ2 inh	KCNQ2 pot
O=C(Cc1sc(-c2ccccc2)nc1-c1ccccc1)Nc1ccccc1	i	0.16
CN(C(=O)c1cc(COc2ccc(F)c(F)c2)on1)C1CCOC1 (centres undefined)	i	.
O=C(CN(C1CCCCC1)S(=O)(=O)c1ccccc1)N1CCCC1	i	.
Cc1ccccc1OCC(=O)Nc1ccc(C)c(S(=O)(=O)N2CCCCCC2)c1	-6.1*	-6.1
Cc1c(-c2cc(Br)ccc2O)nc2cc3c(cc2c1C)OCO3	i	.
O=C(Nc1ccccc1)C1CCOC1=O (centres undefined)	i	.
O=C(CN1C(=O)C2CC=CCC2C1=O)Nc1nc2ccc(F)cc2s1 (centres undefined)	-6.7*	-6.7
COc1ccc(CN(C(=O)CSc2nnc(-c3c[nH]c4ccccc34)o2)c2ccc(F)cc2)cc1OC	-7*	-7
O=C(N/N=C/c1cccc(Oc2ccccc2)c1)c1cc[n+]([O-])cc1	i	.
CCOc1ccc(-c2cc(N)n(S(=O)(=O)c3ccc(OC)cc3)n2)cc1	i	2
CC(C)(C)n1nc2c(c1NC(=O)COc1ccc(Cl)cc1)CSC2	i	.
Cc1ccc(S(=O)(=O)Nc2ccc(Cl)cn2)cc1C	i	1.3
COc1ccc(S(=O)(=O)N2CCC(C(=O)Nc3nccs3)CC2)cc1	i	0.52
CC(=O)n1nc(-c2ccccc2)nc1NCc1cccs1	i	.
CCc1cccc(CC)c1NC(=O)c1cc(CN2C(=O)c3ccccc3C2=O)ccc1OC	-8*	-8

From PubChem
